In PubChem BioAssay:
Records with an inconclusive call do not appear. The source made the active and inactive calls.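 Rule for the calls, unless noted: active = Her2 level under about 52% in both replicate screens, with viability over 70% of control (limit read from the data); inconclusive = Her2 under the limit in one screen only, or viability under 70%; inactive = Her2 level above the set limit.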

How the values were obtained:
[1] = reducers of endogenous Her2 protein level, primary screen, SKBR3 breast tumor cells, AlphaScreen, ATP viability (AID 461); details: 18-24 h, measured here: SKBR3 viability, ATP luminescence, at 10 µM;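 for Her2 level: lower value means less Her2 protein in the cells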;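 for viability: percent of carrier control wells set as 100% viability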
[2] = biological target: Receptor tyrosine-protein kinase erbB-2 (Homo sapiens) (UniProt P04626); assay: as above; details: 18-24 h, at 10 µM, stronger effect = lower value
[3] = SK-BR-3 cell growth inhibitors, pilot screen, 24 h, human (AID 572;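 active = viability at or below 10% of carrier control in both of two separate runs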;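 note: compound exposure lasted between 18 and 24 h rather than exactly 24 h; 100% = carrier-treated control wells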); details: SK-BR-3 viability, CellTiter-Glo luminescence, at 10 µM, stronger effect = lower value
[4] = HUVEC growth inhibition – cell-based, human, primary screen (AID 575;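 active = viability at or below 30% in both replicate assays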;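 note: 100% = median of untreated cell wells with 0.1% DMSO on each plate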); details: HUVEC proliferation, CellTiter-Glo luminescence, 72 h; at 10 µM; stronger effect = lower value
[5] = growth inhibitors of H69AR lung tumor, primary screen, human, duplicate replicates (AID 580;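 active = viability at or under a set limit in both replicates, limit being median viability minus 3 SD, cut at about 48% in these data, passing the limit was not always enough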;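 note: 100% = mean luminescence of untreated wells and 0% = no signal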); details: H69AR lung tumor cells viability, ATP luminescence, 72 h; at 10 µM; stronger effect = lower value
[6] = reversal of MRP1-mediated doxorubicin resistance, pilot screen, H69AR cells, doxorubicin co-treatment (AID 601;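 active = viability loss from added drug above about 55%, and viability with drug at most 40%, in both replicates, limit read from the data, passing the limit was not always enough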); details: CellTiter-Glo, 72 h, at 10 µM; for differential viability (reversal): stronger effect = higher value
[7] = 384-well plate pilot, post-Golgi transport modulator project, inhibition of yeast transport mutant growth (AID 636; in the data active = inhibition above about 31%); details: absorbance 615 nm, about 18 h, stronger effect = higher value
[8] = growth suppression of yeast trafficking mutant, preliminary HTS, modulators of trafficking downstream of Golgi apparatus project, 1536-format plate, OD 615 nm (AID 637; in the data active = inhibition above about 30%); details: yeast transport mutant growth, absorbance 615 nm, 18 h; stronger effect = higher value
[9] = OD615 S. cerevisiae growth inhibition, permissive medium, pilot counter-assay, permissive growth control for S. cerevisiae lifespan shortening project (AID 705;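 active = growth inhibition above 25% in both replicates, a cutoff set 3 SD above the mean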); details: OD615, 24 h, at 10 µM, stronger effect = higher value
[10] = Restrictive medium S. cerevisiae growth inhibition, OD615, pilot screen of yeast lifespan reduction project, restrictive growth control (AID 706;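 active = growth inhibition above a set limit, 3 SD over mean compound inhibition, in both replicates, cut at about 43% in these data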;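 note: modified DeaD lifespan yeast strain shifted to restrictive glucose medium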); details: OD615, 48 h, at 10 µM, stronger effect = higher value
[11] = viability gain of MRP-1-high H69AR cells under doxorubicin, pilot screen, MRP-1 activator project, CellTiter-Glo, duplicate (AID 807;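 active = viability increase at or above a cutoff of the median across tested compounds plus 3 SD, cut at about 8.5% in these data, passing the limit was not always enough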;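 note: compound pretreatment 18-22 h then 72 h combined with doxorubicin; 0% = doxorubicin alone and 100% = vehicle without doxorubicin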); details: H69AR viability with doxorubicin, CellTiter-Glo luminescence; at 10 µM; stronger effect = higher value
[12] = growth suppression of beta-catenin knockout HCT116, pilot screen, human colon tumor cells (AID 823;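 active = cell viability at or below a set limit in both duplicate runs, the limit being the all-compound median minus 4 SD, cut at about 23% in these data, passing the limit was not always enough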;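 note: 0% = wells killed by 20 µM Hyamine and 100% = untreated DMSO cell wells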); details: CellTiter-Glo, 60 h, at 10 µM, stronger effect = lower value
[13] = growth suppression of PTEN-deleted HCT116, pilot screen, cell-based, HCT116 clonal line, CellTiter-Glo (AID 824;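 active = viability at or below 27.92% in each of two runs, the all-compound median minus 4 SD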;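 note: 0% = 20 µM Hyamine control and 100% = vehicle cell control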); details: 60 h, at 10 µM, stronger effect = lower value
[14] = inhibitors of the yeast RAM network, pilot screen, dse1pr::URA3 reporter, 5-FOA selection (AID 869;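 active = inhibition over a set limit, the all-compound mean plus 3 SD, in both replicate runs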;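 note: 0% = DMSO wells with no growth and 100% = 10 µM 1-NA-PP1 with full growth; RAM network block rescues cells from 5-FOA so hits raise OD615 growth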); details: S. cerevisiae dse1pr::URA3 5-FOA growth, OD615, 2 d; at 10 µM; stronger effect = higher value; strain carries analog-sensitive mutant Cbk1 kinase
[15] = RAM signaling pathway blockade in yeast – S. cerevisiae, Pdr1DBD-CYC8 efflux-inhibited sensitized strain, primary screen (AID 1298;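 active = RAM network inhibition above 8.4% in each of two replicates, 3 SD over the compound average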;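 note: 0% = DMSO untreated cells without growth and 100% = 10 µM 1-NA-PP1 full growth; higher means more yeast growth rescued from 5-FOA killing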); details: S. cerevisiae cbk1-as DSE1-URA3 strain, 5-FOA growth OD615, 2 d; at 50 µM; stronger effect = higher value
[16] = H69AR cells + 2 uM doxorubicin, measured here: viability with 2 uM doxorubicin, stronger effect = lower value
[17] = H69AR cells, compound alone cytotoxicity

Sequence of Receptor tyrosine-protein kinase erbB-2 (Homo sapiens) (P04626 whole entry, looked up): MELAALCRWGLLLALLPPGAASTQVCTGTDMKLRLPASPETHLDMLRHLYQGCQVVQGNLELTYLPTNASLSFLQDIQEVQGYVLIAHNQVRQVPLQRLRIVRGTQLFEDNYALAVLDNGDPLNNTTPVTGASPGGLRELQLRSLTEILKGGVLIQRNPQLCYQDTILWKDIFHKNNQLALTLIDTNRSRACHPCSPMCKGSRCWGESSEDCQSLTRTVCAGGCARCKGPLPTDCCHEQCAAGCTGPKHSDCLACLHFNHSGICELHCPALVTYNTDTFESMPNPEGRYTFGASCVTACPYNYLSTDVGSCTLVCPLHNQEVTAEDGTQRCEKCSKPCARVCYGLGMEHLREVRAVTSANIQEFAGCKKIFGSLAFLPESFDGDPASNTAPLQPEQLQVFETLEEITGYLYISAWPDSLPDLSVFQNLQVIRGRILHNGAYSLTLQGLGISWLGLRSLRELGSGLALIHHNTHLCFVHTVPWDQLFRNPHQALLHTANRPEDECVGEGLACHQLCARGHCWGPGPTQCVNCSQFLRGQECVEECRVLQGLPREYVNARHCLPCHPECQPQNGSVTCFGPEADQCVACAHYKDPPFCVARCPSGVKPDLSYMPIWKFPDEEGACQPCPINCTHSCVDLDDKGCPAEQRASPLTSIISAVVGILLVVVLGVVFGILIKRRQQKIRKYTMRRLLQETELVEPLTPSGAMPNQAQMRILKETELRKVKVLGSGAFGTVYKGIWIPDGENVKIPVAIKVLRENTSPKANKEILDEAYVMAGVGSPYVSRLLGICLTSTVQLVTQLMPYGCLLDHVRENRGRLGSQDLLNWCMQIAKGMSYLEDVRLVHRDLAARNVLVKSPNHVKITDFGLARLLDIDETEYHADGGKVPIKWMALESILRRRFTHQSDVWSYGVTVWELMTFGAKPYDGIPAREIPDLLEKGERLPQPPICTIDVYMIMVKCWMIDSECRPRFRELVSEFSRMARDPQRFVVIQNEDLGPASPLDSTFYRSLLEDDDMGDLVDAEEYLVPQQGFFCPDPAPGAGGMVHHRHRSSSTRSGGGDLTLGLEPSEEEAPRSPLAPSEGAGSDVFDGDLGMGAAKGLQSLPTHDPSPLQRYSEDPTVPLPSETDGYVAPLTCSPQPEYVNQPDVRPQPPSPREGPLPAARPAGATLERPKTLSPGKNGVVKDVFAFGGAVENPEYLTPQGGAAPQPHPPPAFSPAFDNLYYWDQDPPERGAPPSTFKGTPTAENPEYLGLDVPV

SMILES	viability [1] [%]	Her2 level [2]	viability [3]	viability [4]	viability [5]	differential viability (reversal) ([6]; H69AR cells + 2 uM doxorubicin)	viability [6, 16] [%]	viability [6, 17] [%]	inhibition [7]	inhibition [8]	growth inhibition [9]	growth inhibition [10]	viability increase [11]	viability [12]	viability [13]	inhibition [14]	RAM network inhibition [15]
O=C(NCCN1C(=O)C2C3C=CC(C3)C2C1=O)N1CCCCC1 (stereo not given)	122	112% (inactive)	122% (inactive)	100% (inactive)	103% (inactive)	6.97% (inactive)	96.5	103	4.93% (inactive)	-4.83% (inactive)	-11.7% (inactive)	0.245% (inactive)	-0.67% (inactive)	102% (inactive)	95.1% (inactive)	2.13% (inactive)	3.08% (inactive)
COCCNC(=O)C(C)N(c1ccc(Oc2ccccc2)cc1)S(C)(=O)=O (stereo not given)	112	95.5% (inactive)	112% (inactive)	102% (inactive)	96.5% (inactive)	7.53% (inactive)	89	96.5	-0.65% (inactive)	3.44% (inactive)	-4.62% (inactive)	4.17% (inactive)	-0.82% (inactive)	90.7% (inactive)	91.6% (inactive)	-0.1% (inactive)	3.42% (inactive)
CC(=O)Nc1cccc(NC(=O)c2ccco2)c1	94	94% (inactive)	94% (inactive)	108% (inactive)	91.5% (inactive)	-0.085% (inactive)	91.6	91.5	-2.21% (inactive)	-11.7% (inactive)	-5.76% (inactive)	-3.89% (inactive)	-4.18% (inactive)	99.6% (inactive)	98.1% (inactive)	1.83% (inactive)	0.76% (inactive)
CCCCN=CC1=C(O)C(C(=O)OC)C(C)(C)CC1=O (stereo not given)	79	93.5% (inactive)	79% (inactive)	104% (inactive)	91.4% (inactive)	4.54% (inactive)	86.9	91.4	1.03% (inactive)	25.8% (inactive)	-1.01% (inactive)	-5.23% (inactive)	-0.63% (inactive)	93.8% (inactive)	93.9% (inactive)	0.72% (inactive)	1.5% (inactive)
CCOC(=O)c1ccccc1NC(=O)CSc1nccn1C	89	94% (inactive)	89% (inactive)	94% (inactive)	108% (inactive)	15.5% (inactive)	92.7	108	0.91% (inactive)	-3.44% (inactive)	-4.88% (inactive)	3.13% (inactive)	-1.73% (inactive)	102% (inactive)	98.2% (inactive)	1.55% (inactive)	1.28% (inactive)
CCN1C(=C2C(=O)c3ccccc3C2=O)C=Cc2ccccc21	96.5	97% (inactive)	96.5% (inactive)	92.6% (inactive)	93.4% (inactive)	-0.49% (inactive)	93.9	93.4	0.64% (inactive)	-8% (inactive)	-23.3% (inactive)	-27.6% (inactive)	-1.18% (inactive)	105% (inactive)	95.1% (inactive)	1.86% (inactive)	-0.72% (inactive)
COc1ccccc1NCN1C(=O)CCC1=O	102	98% (inactive)	102% (inactive)	104% (inactive)	82.4% (inactive)	-20.8% (inactive)	103	82.4	-7.47% (inactive)	2% (inactive)	-9.71% (inactive)	1.64% (inactive)	-0.43% (inactive)	102% (inactive)	95.5% (inactive)	1.98% (inactive)	3.27% (inactive)
COc1ccc(N(CC(=O)Nc2ccc3c(c2)OCCO3)S(=O)(=O)c2cccnc2)cc1	91	108% (inactive)	91% (inactive)	104% (inactive)	92.5% (inactive)	4.99% (inactive)	87.5	92.5	-5.13% (inactive)	-3.83% (inactive)	-10.3% (inactive)	0.75% (inactive)	-2.05% (inactive)	102% (inactive)	99.7% (inactive)	1.63% (inactive)	4.76% (inactive)
O=c1oc2c3c4c(cc2s1)CCCN4CCC3	89	86% (inactive)	89% (inactive)	101% (inactive)	95.6% (inactive)	4.35% (inactive)	91.2	95.6	-4.42% (inactive)	-2% (inactive)	2.12% (inactive)	-7.54% (inactive)	-3.91% (inactive)	101% (inactive)	97.1% (inactive)	1.76% (inactive)	6.79% (inactive)
COC(=O)C1=C(C)Nc2ncnn2C1c1ccc(C)o1 (stereo not given)	103	119% (inactive)	103% (inactive)	94.5% (inactive)	91.7% (inactive)	7.49% (inactive)	84.2	91.7	0.27% (inactive)	4.67% (inactive)	-16.6% (inactive)	-18.4% (inactive)	-1.12% (inactive)	107% (inactive)	101% (inactive)	2.39% (inactive)	-1% (inactive)
